Only some compounds are listed: those with a hit (about 0.93% of all), similar ones and a draw of the others.
LAP4 TOR yeast: alters LAP4-GFP fluorescence in TOR pathway yeast screen; GFP response vs DMSO, % at 10 µM; hit rate 0.34% among 320,000; S. cerevisiae LAP4-GFP multiplex, flow cytometry GFP, 3 h; median GFP as percent of DMSO wells;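 active means GFP response vs DMSO above a set limit, about the screen mean plus 3 SD, cut at about 150% in these data; inconclusive means under 70 cell events counted for the yeast strain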
MEP2-GFP yeast: alters MEP2-GFP fluorescence in TOR pathway yeast screen | GFP response vs DMSO, % at 10 µM | hit rate 0.51% among 330,000 | AID 2016 | S. cerevisiae MEP2-GFP strain, flow cytometry GFP, 3 h; 100% = DMSO control level;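 active means GFP response versus DMSO above a set limit, roughly screen mean plus 3 SD, cut at about 180% in these data; inconclusive means fewer than 70 cells counted for a yeast strain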;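 further: median GFP fluorescence of the barcode-gated MEP2-GFP cells per well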
RPL19A-GFP yeast: alters RPL19A-GFP fluorescence in TOR pathway yeast screen | AID 2025 | percent response vs DMSO, % at 10 µM | S. cerevisiae RPL19A-GFP strain, flow cytometry, 3 h; active compounds read low | hit rate 0.3% among 330,000;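 active means percent response vs DMSO below 50%; inconclusive means fewer than 70 events counted for the yeast strain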;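 further: median channel GFP fluorescence of the barcoded RPL19A-GFP strain; ratio of sample median GFP to plate DMSO average so 100% = DMSO; lower means less RPL19A-GFP as with rapamycin TOR inhibition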
CIT2 TOR yeast: alters CIT2-GFP fluorescence in TOR pathway yeast screen. S. cerevisiae CIT2-GFP strain, flow cytometry, 3 h; 100 means same as DMSO wells. GFP response vs DMSO, % at 10 µM. hit rate 0.065% among 320,000;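 active means GFP response relative to DMSO above a set limit, near the screen mean plus 3 SD, cut at about 150% in these data; inconclusive means Fewer than 70 cells measured for a yeast strain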;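 further: ratio of well median GFP fluorescence to mean of DMSO wells on the plate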
AGP1 TOR yeast: alters AGP1-GFP fluorescence in TOR pathway yeast screen | hit rate 0.02% among 320,000 | GFP response vs DMSO, % at 10 µM | AID 2066 | S. cerevisiae AGP1-GFP multiplex flow cytometry, 3 h; GFP as percent of DMSO wells;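 active means GFP response relative to DMSO above a set limit, near screen average plus 3 SD, cut at about 150% in these data; inconclusive means fewer than 70 cells counted for the yeast strain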;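 further: median GFP channel fluorescence of the gated AGP1 strain per well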
* marks the source's active call; other numbers are inactive results; ? = inconclusive; nt = not tested or not shown; [ ] = dose if it differs, or a comment.

SMILES	LAP4 TOR yeast	MEP2-GFP yeast	RPL19A-GFP yeast	CIT2 TOR yeast	AGP1 TOR yeast
CCn1c(SCC(=O)Nc2nnc(C)s2)nnc1C(C)NC(=O)c1ccccc1 (configuration not stated)	86	102	100	103	101
CC(C)C[C@H](N)C(=O)N1CCC(C(=O)N[C@H](C(=O)NC(C)c2ccccc2)C(C)C)CC1 (some centres not stated)	77	247*[may fluoresce violet]	15*[may fluoresce violet]	?	?
O=C(CSc1nnc(Cc2cc(=O)[nH]c(=O)[nH]2)n1-c1ccccc1)N1CCCCC1	99	97	95	96	98
CCN(CC(=O)NC1CCS(=O)(=O)C1)S(=O)(=O)c1cccc(C(C)=O)c1 (configuration not stated)	96	105	103	101	109
N=c1c(S(=O)(=O)c2ccccc2)cc2c(=O)n3ccccc3nc2n1Cc1cccnc1	110	99	96	96	111
COc1ccc(CCN2C(=O)CSC2=S)cc1OC	100	109	104	99	99
CC1CCc2c(C(=O)NCc3cccnc3)csc2C1 (configuration not stated)	148	159	122	169*	111
CN1CC(=O)NC1=NC(=O)C12CC3CC(CC(C3)C1)C2	229*	99	93	79	89
Cc1ccc(-n2ncc3c(=O)n(CC(=O)NC4CCCC4)cnc32)cc1C	82	?	39*[may fluoresce violet]	?	nt
Cc1[nH]c(=O)[nH]c(=O)c1Cc1cccc2ccccc12	99	323*[may fluoresce violet]	48*[may fluoresce violet]	?	?
N=C1/C(=C\c2ccc(Br)o2)C(=O)N=C2SC(CC(=O)N3CCCCC3)=NN12	90	152	48*	108	20
CCn1c(SCC(=O)Nc2nnc(C)s2)nnc1C(C)NC(=O)c1ccccc1F (configuration not stated)	86	225*[may fluoresce violet]	59	?	?
CCOc1cc(/C=C2/C(=N)N3C(=NC2=O)SN=C3S(C)(=O)=O)ccc1OS(=O)(=O)c1ccccc1	73	154	13*[may fluoresce violet]	?	?
O=C(CSc1nnc(CCCN2C(=O)c3cccc4cccc(c34)C2=O)n1-c1ccccc1)N1CCCCC1	67	248*[may fluoresce violet]	22*[may fluoresce violet]	?	?
Cc1ccc(-c2nnc(NC(=O)c3ccc([N+](=O)[O-])o3)o2)c(C)c1	150*	122	99	91	79
O=C(Nc1nc(-c2ccccn2)cs1)c1ccc(Br)s1	197*[may fluoresce violet]	114	57	?	17
CCOC(=O)C1CCN(S(=O)(=O)c2cccc(-c3cn4cc(C)ccc4n3)c2)CC1	98	373*[may fluoresce violet]	46*[may fluoresce violet]	?	?
CC(=O)N1CCN(c2ccc(Nc3ncnc4c3oc3ccccc34)cc2)CC1	91	427*[may fluoresce violet]	22*[may fluoresce violet]	?	nt
O=C(O)c1c[nH]c2ccc(S(=O)(=O)N3CCOCC3)cc12	79	252*[may fluoresce violet]	15*[may fluoresce violet]	?	?
OCCCc1nc2n(n1)C(c1ccccc1)C=C(c1ccccc1)N2 (configuration not stated)	94	87	100	93	98
Cc1ccc(S(=O)(=O)NCCC(=O)NCC(c2cccs2)N(C)C)cc1C (configuration not stated)	88	93	90	89	90
O=S(=O)(NC1=NCCCCC1)c1ccc2sc(NS(=O)(=O)c3ccc4ccccc4c3)nc2c1	83	243*[may fluoresce violet]	41*[may fluoresce violet]	?	22
CN(C)CCCNS(=O)(=O)c1ccc(N2CCC(c3ccc(Cl)cc3)=N2)cc1	?	?	31*[may fluoresce violet]	?	?
Cc1cccn2c(=O)c(/C=C(\C#N)C(=O)NCc3ccco3)c(N3CCCCC3)nc12	89	178*[may fluoresce violet]	62	?	16
O=C(Cc1ccc(Cl)cc1)Nc1ccc(NC(=O)c2ccccc2)cc1	99	96	101	104	105
SMILES	LAP4 TOR yeast	MEP2-GFP yeast	RPL19A-GFP yeast	CIT2 TOR yeast	AGP1 TOR yeast
CCC(CC)C(=O)NCc1ccc(OC)cc1	110	111	102	101	110
COc1cc2c(C(=O)N3CCN(C4CCCCC4)CC3)cn(CC(C)C)c(=O)c2cc1OC	93	201*[may fluoresce violet]	49*[may fluoresce violet]	?	23
Cc1cc(=O)oc2cc(OCC(=O)NCCCn3ccnc3)ccc12	94	100	96	107	102
COc1cc(C)c(S(=O)(=O)NC2CC(C)(C)NC(C)(C)C2)cc1C	102	422*[may fluoresce violet]	59	?	20
Oc1ccc(Cl)cc1-c1cc(-c2ccco2)[nH]n1	98	252*	nt	100	39
Cc1ccc(C)c(Sc2ccc(S(=O)(=O)Nc3ccc(C(=O)O)cc3)cc2)c1	102	110	104	98	106
Cc1c(C(=O)Nc2ccc3nc(N4CCOCC4)sc3c2)oc2ccccc12	111	102	98	96	101
CC(=O)Nc1ccc(NC(=O)Cc2sc(C)nc2-c2ccc(C)cc2)cc1	99	100	102	100	109
Cc1ccc2c(c1)c1c3n2CCCNC3CCC1 (configuration not stated)	108	117	100	104	104
Cc1ccc(-c2onc3ccc(C4(C)OCCO4)cc23)cc1	91	217*[may fluoresce violet]	46*[may fluoresce violet]	?	?
COc1ccccc1CCNC(=O)c1ccc(NC(=O)CC2SC(N3CCCCC3)=NC2=O)cc1 (configuration not stated)	91	102	92	97	95
COc1ccc(/C=N/c2oc(-c3ccccc3)cc2C#N)cc1OC	100	96	93	91	94
CSc1sc(C(=O)NCC2CC2)cc1S(=O)(=O)C(C)C	98	92	91	83	94
Cc1nonc1C(=O)N/N=C/c1ccc([N+](=O)[O-])o1	152*	109	95	91	72
Cc1ccc(-c2nn(C(C)(C)C)c3ncnc(NS(=O)(=O)c4ccc([N+](=O)[O-])cc4)c23)cc1	120	101	96	100	104
O=C(O)CCn1c(SCCOc2ccccc2F)nc2ccccc21	100	100	105	103	102
COc1ccccc1NC1=C(C)C(=O)CC1	90	315*[may fluoresce violet]	90	?	17
COc1cc(/C=C2/SC(=S)N(Cc3ccccc3)C2=O)ccc1O	94	109	111	109	101
CC1CCC2(CC1)NC(=O)N(CC(=O)NCCc1ccc(F)cc1)C2=O (configuration not stated)	100	93	95	93	97
CCC1CCCCN1CCN1C(=O)C2C(C(=O)Nc3cccc(OC)c3)C3C=CC2(O3)C1C(=O)NC1CCCCC1 (configuration not stated)	83	560*[may fluoresce violet]	54	?	19
COCCNC(=O)C(NC(=O)C1CCCCC1)C(C)C (configuration not stated)	114	101	95	86	101
CCOc1ccc2[nH]c3c(NCC(C)C)ncnc3c2c1	97	102	102	101	101
Cc1ccc(C(=O)c2nocc2C(=O)c2cccs2)cc1	155*	100	98	89	nt
CN(C)c1nc(C#N)nc(N(C)C)n1	100	103	100	101	104
CCN(CC(=O)NCc1ccco1)S(=O)(=O)c1ccc(OC)cc1	103	93	96	86	99
